Measles CPE: compounds protecting cells from measles virus cytopathic effect, primary screen, measles RdRp inhibitor project, single point, MLSMR library, absorbance | Measles virus-infected cells, CPE protection | protection (pct of control), % at 4 µM | 1.5% of 140,000 active; in the data active = protection mostly above about 24%, no sharp cut-off; inactive = mostly below about 26%
CYP2C9 inhib: blockers of cytochrome P450 2C9 activity – biochemical, luminescence, ADME assay, primary screen; P11712; AID 777, 2007; CYP2C9 Supersomes, luciferin-H conversion; inhibition, % at 5 µM; 20% of 96,000 active;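 active = blocking of liver enzyme CYP2C9 beyond about 50% at 5 µM, limit read from the data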
CYP2C19 activ: human CYP2C19 activators, primary screen, biochemical, luminescence | Cytochrome P450 2C19 (Homo sapiens), P33261 | recombinant CYP2C19, luciferin-H EGE luminescence; active compounds read high; 0 = fully inhibited enzyme, 1 = untreated enzyme | activation factor at 5 µM | 96,000 tested, under 10 active | AID 1025, 2008;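 active = activation factor of at least 2 at 5 µM in the primary screen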;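 note: 0 = wells with 2.5 mM tranylcypromine and 1 = vehicle-only wells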
Target sequence (P33261 whole entry, looked up): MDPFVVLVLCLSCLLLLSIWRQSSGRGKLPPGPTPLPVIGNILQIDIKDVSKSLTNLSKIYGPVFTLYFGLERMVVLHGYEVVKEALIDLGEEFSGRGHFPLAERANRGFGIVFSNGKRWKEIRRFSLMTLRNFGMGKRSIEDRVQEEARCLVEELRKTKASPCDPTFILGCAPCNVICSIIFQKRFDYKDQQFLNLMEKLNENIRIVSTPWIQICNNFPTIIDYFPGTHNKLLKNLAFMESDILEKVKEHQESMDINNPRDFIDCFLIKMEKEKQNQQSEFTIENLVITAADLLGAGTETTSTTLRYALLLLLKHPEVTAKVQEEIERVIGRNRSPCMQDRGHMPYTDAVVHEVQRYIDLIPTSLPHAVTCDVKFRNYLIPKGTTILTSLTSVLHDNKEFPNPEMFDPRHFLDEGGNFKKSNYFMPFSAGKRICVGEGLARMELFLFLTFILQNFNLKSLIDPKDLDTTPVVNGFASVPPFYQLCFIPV
CYP2C19 inhib: blockers of cytochrome P450 2C19 activity – biochemical, luminescence, ADME assay, primary screen. 21% of 96,000 active. CYP2C19 Supersomes, luciferin-H EGE luminescence, 30 min. P33261. inhibition, % at 5 µM;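 active = CYP2C19 inhibition above a set limit at 5 µM in the primary screen, cut at about 50% in these data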;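 note: plate controls were negative control wells for no effect and 2.5 mM tranylcypromine positive control for full effect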
CYP2C9 act: human CYP2C9 activators, primary screen, biochemical, luminescence | recombinant CYP2C9, luciferin-H conversion; active compounds read high; factor 1 = untreated enzyme, 0 = blocked | activation factor at 5 µM | 1.4% of 96,000 active | AID 1024, 2008;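 active = activation factor of 2 or more for CYP2C9 at a 5 µM dose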;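 note: 0 = sulfaphenazole-blocked wells and 1 = vehicle-only wells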
Numbers without * were called inactive; x = no result shown. In the library only some 22% were active in any assay of this set; here they are far more common.

SMILES	Measles CPE	CYP2C9 inhib	CYP2C19 activ	CYP2C19 inhib	CYP2C9 act
Cc1cc(=O)oc2ccc(OCC(=O)N(Cc3ccc(F)cc3)Cc3ccco3)cc12	11.2	89.2*	0.1	85.6*	0.1
Cc1c(NC(=O)c2c(N)n(-c3ccccc3)c3nc4ccccc4nc23)c(=O)n(-c2ccccc2)n1C	59.2*	x	x	x	x
O=C1c2ccccc2C(=O)C12OC(c1ccccc1)C1(C(=O)c3ccccc3C1=O)C2c1cccc([N+](=O)[O-])c1 (centres undefined)	9.3	x	x	x	x
COc1ccc(C(=O)Nc2ccc(S(=O)(=O)Nc3cc(C)nc(C)n3)cc2)c(OC)c1	5.3	36.8	1	-3.7	0.6
N=C1C(c2ccccc2)=C(O)CN1c1ccc2c(c1)OCO2	15.2	-5.3	1.1	-9.0	1.1
CCC(=O)Nc1cccc(NC(=O)CSc2nnnn2Cc2ccccc2)c1	1.4	53.3*	0.6	44.1	0.5
CCCN(CCC)S(=O)(=O)c1ccc(NS(=O)(=O)c2ccc(F)cc2)cc1	9.3	92.5*	0.5	45.5	0.1
Fc1ccc(NC(=S)Nc2ccc(Br)cc2)cc1	7.3	x	x	x	x
CC(Sc1nnc(C(F)(F)F)n1C)C(=O)NC(N)=O (centres undefined)	60.4*	3.9	1	-4.0	1
CC1=Nn2c(nc(-c3ccccc3)c2-c2ccccc2)NC(=O)C1Br (centres undefined)	12.8	-4.7	0.9	11.1	1
Cc1ccc(S(=O)(=O)N2CCSC2)cc1C	9.1	-130.6	0.9	7.2	2.3*
Cc1noc(C)c1COc1ccc(C(=O)OCC(=O)NC23CC4CC(CC(C4)C2)C3)cc1	15.0	45.3	0.7	26.0	0.5
O=C(NC12CC3CC(CC(C3)C1)C2)c1ccc(COc2ccc(Cl)cc2[N+](=O)[O-])o1	18.5	74.7*	0.6	41.2	0.3
COc1ccc(C)cc1NC(=O)c1ccc2c(c1)OCO2	17.5	-76.5	0.1	85.9*	1.8
COC(=O)c1cc(OC)c(OC)cc1NC(=O)CN1CCCCC1	10.7	-1.6	1	4.2	1
CC(C)[C@H](NS(=O)(=O)c1ccccc1)C(=O)OCC(=O)Nc1ccc2c(c1)OCO2	8.2	x	x	x	x
CC(C)Oc1ccc(Cc2c(O)nc(NCCCN(C)C)[nH]c2=O)cc1	27.6	x	x	x	x
Cc1ccc(N(CC(=O)NC2CC3CCC2C3)S(C)(=O)=O)cc1C (centres undefined)	4.1	10.5	0.3	73.2*	0.9
CC(C)CNC(=O)CCCc1ccccc1	3.1	42.5	0.2	83.0*	0.6
c1ccc2[nH]c(CN3CCCCCC3)nc2c1	4.0	-4.8	0.4	63.9*	1
CCOC(=O)C1=C(c2ccccc2)NC(SCC(N)=O)=C(C#N)C1c1cccnc1 (centres undefined)	20.4	62.7*	0.3	68.1*	0.4
CCCC(=O)OCC(=O)Nc1cc(C(C)(C)C)nn1-c1ccccc1	18.9	6.2	0.9	10.1	0.9
Cc1ccc(CN2CCN(CC(=O)NC(C)c3ccc4c(c3)OCCO4)C2=O)cc1 (centres undefined)	11.9	32.7	0.6	39.8	0.7
Cc1nn(C)cc1C=NCCOCc1ccccc1	10.9	-8.0	1.1	-5.6	1.1
CN(C)c1ccc(-c2nn3c(C4CCCCC4)nnc3s2)cc1	23.8	54.7*	0.5	51.7*	0.5
SMILES	Measles CPE	CYP2C9 inhib	CYP2C19 activ	CYP2C19 inhib	CYP2C9 act
COc1ccc(CNc2nc(NCc3ccc(OC)cc3)n(C(C)=O)n2)cc1	32.7	15.4	1.1	-6.4	0.8
CN(CCO)c1c2c(nc3cc(-c4cccc(F)c4)nn13)CCCC2	18.0	55.9*	0.7	32.3	0.4
COc1ccccc1-c1cc(C(=O)N2CCN(c3ccc(F)cc3)CC2)no1	7.1	-40.9	1	2.4	1.4
O=C(CSc1nc(-c2ccncc2)nn1CC(=O)N1CCCCC1)NC1CCCC1	4.7	78.7*	0.4	63.5*	0.2
COCCCN(C(=S)NC(=O)c1ccc(C(C)(C)C)cc1)c1c(N)n(Cc2ccccc2)c(=O)[nH]c1=O	22.5	x	x	x	x
Cc1cc(C)cc(NC(=O)CN(C)S(=O)(=O)c2cccc3nsnc23)c1	23.5	54.5*	0.6	37.4	0.5
COc1ccc(CC(=O)N2CCN(c3ccc(C4=NNC(=O)CC4C)cc3)CC2)cc1 (centres undefined)	1.8	6.1	0.9	6.4	0.9
Nc1c(C(=O)Nc2ccc3c(c2)OCCO3)nnn1CCc1ccccc1	4.4	79.4*	0.4	57.3*	0.2
CCc1nnc(NC(=O)CSc2nnc(CNc3ccc(F)cc3)n2C2CCCCC2)s1	12.1	67.7*	0.4	56.8*	0.3
COC(=O)C1CCN(C(=O)Cc2ccc(OC)c(OC)c2)CC1	3.2	x	x	x	x
CCOC(=O)c1ccc(N2C(=O)CC(N(C)CCc3ccc(OC)c(OC)c3)C2=O)cc1 (centres undefined)	0.7	55.1*	0.3	72.7*	0.4
CCOC(=O)c1oc2ccccc2c1N	17.9	19.0	0.1	87.4*	0.8
Cc1ccc(-c2noc(CCC(=O)NCCN3CCN(Cc4ccccc4)CC3)n2)cc1	14.7	62.0*	0.5	50.8*	0.4
O=C(NC(Nc1ncc(S(=O)(=O)c2ccc([N+](=O)[O-])cc2)s1)(C(F)(F)F)C(F)(F)F)c1ccc(Cl)cc1	2.6	87.9*	0.9	11.8	0.1
COc1ccc(S(=O)(=O)N2CCN(C(=O)c3c(C)nn(-c4ccccc4)c3Cl)CC2)cc1	14.2	90.5*	0.1	88.3*	0.1
COc1ccc(-c2noc(CCCOc3ccccc3)n2)cc1OC	6.9	78.8*	0.1	90.4*	0.2
COCCSc1ccccc1C(=O)Nc1nncs1	5.5	-2.5	1	0.5	1
CCC1=Nc2cc(C(=O)NCCCOC(C)C)ccc2Sc2ccccc21	2.6	60.4*	0.3	72.2*	0.4
COc1ccccc1NC(=O)C(NC(=O)OC(C)(C)C)C(C)OCc1ccccc1 (centres undefined)	3.5	23.2	0.8	22.2	0.8
CC(=O)Nc1ccc(S(=O)(=O)Nc2c(C)nn(-c3ccccc3)c2C)cc1	10.7	16.7	0.8	18.0	0.8
COc1ccc(C(=O)N2CCC(C(=O)O)CC2)cc1	5.6	8.2	1	3.0	0.9
COc1cc(NC(=O)CSc2nccc(C)n2)c(C(=O)O)cc1OC	7.8	1.9	1	-4.6	1
O=C(C1CCCN(Cc2ccccc2)C1)N1CCc2ccccc2C1 (centres undefined)	7.1	-1.8	0.7	27.3	1
C=C(C)C1CC=C(C)/C(=N/NC(=O)CNc2ccc(OCC)cc2)C1 (centres undefined)	7.8	5.3	1	2.9	0.9
COc1c(C)cc(S(=O)(=O)N2CCCC2)c(C)c1C	6.5	-64.0	0	96.1*	1.6
CCOC(=O)c1sc(NC(=O)/C=C/c2ccccc2)nc1C	2.5	x	x	x	x
Cc1cc(C)c(COc2ccc(/C=N/n3c(C)n[nH]c3=S)cc2)c(C)c1	8.4	x	x	x	x
O=C1CC(=Nc2ccccc2)NN1c1ccccc1	12.1	84.3*	0.6	35.7	0.2
